Potency and outcome data for 6 molecules are collected here from PubChem BioAssay (Tox21).

Experiment [1] addresses Estrogen receptor beta (Homo sapiens) (UniProt Q92731). Kind of experiment: qHTS assay to identify small molecule antagonists of the estrogen receptor beta (ER-beta) signaling pathway (AID 1259378; active = well fitted inhibition curve with a large enough effect in the signal ratio in the repeat runs, not every such curve was filed as active; the % refers to the signal ratio). The method, boiled down: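 ER-beta-UAS-bla HEK293T (GripTite) cells in 2% charcoal-stripped FBS medium were preincubated 6 hr at 37C, dosed with compound, then stimulated with 1 nM E2 (final) for 16 hr; beta-lactamase reporter read by B/G FRET fluorescence after 2 hr substrate loading.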

A short description of experiment [2]: qHTS assay to identify small molecule agonists of the androgen receptor (AR) signaling pathway in the presence of an antagonist - cell viability counter screen (AID 1259379). Note: series mostly up to about 92 µM; nearly all actives have a fitted effect of over 25% in size. The method, boiled down: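 MDA-kb2 human breast carcinoma cells (stable MMTV-luciferase, AR/GR responsive) were seeded 3,000 cells/well, pre-incubated 5 hr at 37C without CO2, then given 3.0uM nilutamide and compounds at 15 concentrations for 16 hr. Viability was read by CellTiter-Fluor fluorescence.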
(In qHTS, concentration-response curves come from the screen itself.)

Experiment [3] has as its target Androgen receptor (Homo sapiens) (UniProt P10275). Kind of experiment: qHTS assay to identify small molecule agonists of the androgen receptor (AR) signaling pathway in the presence of an antagonist (AID 1259381; calls by dose curve; note: nearly all actives have a fitted effect of over 15% in size). In short, it runs like this: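 MDA-kb2 human breast carcinoma cells carrying an MMTV-luciferase reporter (AR- and GR-responsive) were treated with compounds at 15 concentrations plus 3.0uM final nilutamide for 16hr at 37C without CO2; luminescence was read after ONE-Glo addition.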

Experiment [4] can be described thus: qHTS assay to identify small molecule antagonists of the estrogen receptor beta (ER-beta) signaling pathway - cell viability counter screen (AID 1259382). Note: series mostly up to about 92 µM; nearly all actives have a fitted effect of over 55% in size. In short, it runs like this:
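ER-beta-UAS-bla HEK293T cells (2,000/well, 2% charcoal-stripped FBS) were pre-incubated 6 hr at 37C, then given compound plus 1nM final 17-beta-estradiol for 16 hr. Viability was read in the same wells by CellTiter-Glo luminescence after 30 min at room temperature.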

Experiment [5] addresses Estrogen receptor (Homo sapiens) (UniProt P03372). As to the kind of experiment: qHTS assay to identify small molecule agonists of the estrogen receptor alpha (ER-alpha) signaling pathway in the presence of an antagonist (AID 1259383; calls by dose curve; note: top concentration of the series differs between compounds; nearly all actives have a fitted effect of over 15% in size). In short, it runs like this:
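VM7Luc4E2 cells (endogenous full-length ER-alpha, 4×ERE-luciferase) were precultured 5 days in phenol red-free medium with 10% charcoal-stripped FBS, given 10.0nM ICI-182,780 (final), then treated with compounds at 15 concentrations for 22hr at 37C; luminescence read with ONE-Glo.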

The nature of experiment [6]: qHTS assay to identify small molecule agonists or antagonists of the thyroid stimulating hormone receptor (TSHR) signaling pathway - wild type cell line counter screen (AID 1259384; calls by dose curve). In short, it runs like this: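 Wild-type HEK293 cells were plated 18 h at 37 C/5% CO2, pin-dosed with compound plus Ro20-1724 medium, held 30 min at room temperature, then given cAMP-d2 and anti-cAMP-cryptate; fluorescence was read after 1 h. Fifteen concentrations, triplicate.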

Experiment [7] concerns the target Thyrotropin receptor (Homo sapiens) (UniProt P16473). Kind of experiment: qHTS assay to identify small molecule antagonists of the thyroid stimulating hormone receptor (TSHR) signaling pathway (AID 1259385; calls by dose curve; note: nearly all actives have a fitted effect of over 20% in size). In short, it runs like this: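 TSHR-HEK293 cells were plated and held 18 h at 37C/5% CO2, then given compound plus Ro20-1724 and stimulated with TSH at 1.5 ng/mL final. After 30 min at room temperature, cAMP was detected with cAMP-d2/anti-cAMP-cryptate (1 h) by fluorescence.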

A short description of experiment [8]: qHTS assay to identify small molecule agonists of the estrogen receptor alpha (ER-alpha) signaling pathway in the presence of an antagonist - cell viability counter screen (AID 1259386).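 Note: series mostly up to about 92 µM; cells exposed to compounds for 22 h at 37 °C before the viability read; nearly all actives have a fitted effect of over 30% in size.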 The method, boiled down:
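VM7Luc4E2 cells (endogenous full-length ER-alpha, 4×ERE-luciferase) were held 5 days in phenol red-free medium with 10% charcoal-stripped FBS, plated, then given 10.0nM ICI-182,780 and compounds at 15 concentrations for 22hr at 37C; viability read by CellTiter-Fluor fluorescence.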

Experiment [9] deals with Progesterone receptor (Homo sapiens) (UniProt P06401). Kind of experiment: qHTS assay to identify small molecule agonists of the progesterone receptor (PR) signaling pathway (AID 1346784; calls by dose curve; note: nearly all actives have a fitted effect of over 30% in size). The method, boiled down:
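Cells (PR-UAS-bla HEK 293T, GripTite) were plated in assay medium containing 2% charcoal-stripped FBS and incubated 6 hr. Test compounds in DMSO were added for 16 hr at 37C. FRET substrate was then loaded for 2 hr at room temperature before fluorescence reading.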

Experiment [10] is described as follows: qHTS assay to identify small molecule antagonists of the progesterone receptor (PR) signaling pathway - cell viability counter screen (AID 1346798). Note: series mostly up to about 92 µM; nearly all actives have a fitted effect of over 50% in size. The method, boiled down:
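Counter screen for cytotoxicity: viability of PR-UAS-bla HEK293T cells was measured with CellTiter-Glo luminescence following 16 hr compound exposure in the presence of R5020.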

A short description of experiment [11]: qHTS assay to identify small molecule antagonists of the TGF-beta/Smad signaling pathway - cell viability counter screen (AID 1346824). Note: nearly all actives have a fitted effect of over 50% in size. The method, boiled down:
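SBE-bla HEK 293T cells were plated overnight at 37 C, then given compounds in DMSO plus TGF-beta1 (added as 0.25 ng/mL solution) for 5 hr. After the bla read, CellTiter-Glo was added to the same wells and luminescence read after 30 min at room temperature.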

Experiment [12] can be described thus: qHTS assay to identify small molecule agonists of the TGF-beta/Smad signaling pathway - cell viability counter screen (AID 1346829). Note: top concentration of the series differs between compounds; nearly all actives have a fitted effect of over 45% in size. The method, boiled down:
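Same-well cytotoxicity: CellTiter-Glo added after the 2 hr room-temperature beta-lactamase substrate step, luminescence measured 30 min later; cells had 5 hr of compound at 37 C.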

A short description of experiment [13]: qHTS assay to identify small molecule agonists of the TGF-beta/Smad signaling pathway (AID 1346859; active = well fitted activation curve with a large enough effect in the signal ratio in the repeat runs, not every such curve was filed as active; the % refers to the signal ratio; note: series mostly up to about 77 µM). The method, boiled down: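 Reporter line: HEK 293T with stably integrated SBE-controlled beta-lactamase. Compound exposure lasts 5 hr at 37 C and 5% CO2; substrate loading follows for 2 hr at room temperature, with emission read at 460 and 530 nm.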
The target of experiment [14] is Thyrotropin-releasing hormone receptor (Homo sapiens) (UniProt P34981). Kind of experiment: qHTS assay to identify small molecule antagonists of the thyrotropin-releasing hormone receptor (TRHR) signaling pathway (AID 1346877; active = well fitted inhibition curve with a large enough effect in the repeat runs, not every such curve was filed as active; note: series mostly up to about 51 µM). In short, it runs like this: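 TRHR-expressing HEK293 cells were seeded, cultured 18 h at 37 °C, then loaded with calcium dye for 2 h. Compounds were pre-incubated 5 min at room temperature before 1 nM TRH (final) was added, and kinetic fluorescence was recorded for 3 min.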

For experiment [15] the target is unchanged. As to the kind of experiment: qHTS assay to identify small molecule agonists of the thyrotropin-releasing hormone receptor (TRHR) signaling pathway (AID 1346891; calls by dose curve; note: series mostly up to about 58 µM). In short, it runs like this:
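Cells: TRHR-Hek293, seeded and incubated 18 h. Dye loading: 2 h at 37 °C. Compound added from DMSO stock by pin tool. Read-out: kinetic calcium fluorescence over 3 min.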

The nature of experiment [16]: qHTS assay to identify small molecule agonists of the estrogen receptor beta (ER-beta) signaling pathway - cell viability counter screen (AID 1259380). Note: nearly all actives have a fitted effect of over 30% in size. Note: potency is the fitted concentration of half-maximal effect. The method, boiled down: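 ER-beta-UAS-bla HEK293T cells in medium with 2% charcoal-stripped FBS were preincubated 6 hr at 37C, dosed with compound in DMSO for 16 hr, then after the bla read, CellTiter-Glo was added for 30 min at room temperature; luminescence recorded.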

The target of experiment [17] is Progesterone receptor (Homo sapiens) (UniProt P06401). As to the kind of experiment: qHTS assay to identify small molecule antagonists of the progesterone receptor (PR) signaling pathway (AID 1346795; active = well fitted inhibition curve with a large enough effect in the signal ratio in the repeat runs, not every such curve was filed as active; the % refers to the signal ratio). The method, boiled down:
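Antagonist mode: compounds tested against 1 nM (final) promegestone stimulation in HEK293T cells expressing PR-UAS-bla reporter, 16 hr at 37C, 5% CO2; beta-lactamase activity detected via B/G FRET substrate after 2 hr at room temperature.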

Experiment [18] in a line: qHTS assay to identify small molecule agonists of the progesterone receptor (PR) signaling pathway - cell viability counter screen (AID 1346799; calls by dose curve; note: nearly all actives have a fitted effect of over 45% in size). In short, it runs like this:
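Cells (PR-UAS-bla HEK293T) are plated at 3,000/well in 2% charcoal-stripped FBS medium, rested 6 hr, dosed and incubated 16 hr at 37C. CellTiter-Glo is then added and luminescence measured after 30 min at room temperature.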

Results filed as inconclusive are left out. Active and inactive are the calls of the source. Unless noted, calls come from the whole dose curve; as a rule, active = well fitted curve in the direction sought with a large enough effect in the repeat runs; inconclusive = weak or mixed curves; inactive = no such curve, though single readings can be large; an effect the other way counts as inactive or inconclusive.

Progesterone receptor (Homo sapiens), sequence (P06401 whole entry, looked up): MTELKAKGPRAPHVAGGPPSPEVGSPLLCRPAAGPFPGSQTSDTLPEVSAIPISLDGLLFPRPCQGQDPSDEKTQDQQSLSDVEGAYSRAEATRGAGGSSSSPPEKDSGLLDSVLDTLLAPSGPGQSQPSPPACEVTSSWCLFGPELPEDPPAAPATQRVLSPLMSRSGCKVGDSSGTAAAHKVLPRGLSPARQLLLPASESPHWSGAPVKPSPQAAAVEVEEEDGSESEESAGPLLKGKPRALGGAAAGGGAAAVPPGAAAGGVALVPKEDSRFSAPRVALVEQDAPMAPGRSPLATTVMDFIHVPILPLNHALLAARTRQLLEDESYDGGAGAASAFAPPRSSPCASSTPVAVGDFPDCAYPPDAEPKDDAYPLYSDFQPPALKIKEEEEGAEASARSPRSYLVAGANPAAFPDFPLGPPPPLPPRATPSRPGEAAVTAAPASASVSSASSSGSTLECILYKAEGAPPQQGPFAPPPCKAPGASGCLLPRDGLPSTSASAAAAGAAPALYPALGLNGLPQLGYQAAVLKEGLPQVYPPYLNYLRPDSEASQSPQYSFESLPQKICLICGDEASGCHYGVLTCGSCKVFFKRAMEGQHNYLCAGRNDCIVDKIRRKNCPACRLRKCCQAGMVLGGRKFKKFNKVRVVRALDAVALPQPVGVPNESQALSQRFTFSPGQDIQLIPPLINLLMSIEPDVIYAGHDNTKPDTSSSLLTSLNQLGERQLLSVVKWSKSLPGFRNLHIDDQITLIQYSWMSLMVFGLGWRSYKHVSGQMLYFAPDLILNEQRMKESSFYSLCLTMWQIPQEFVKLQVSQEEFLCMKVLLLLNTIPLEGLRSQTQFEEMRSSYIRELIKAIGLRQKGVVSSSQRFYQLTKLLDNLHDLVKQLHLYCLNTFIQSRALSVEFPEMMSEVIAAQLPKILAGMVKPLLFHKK
Thyrotropin-releasing hormone receptor (Homo sapiens), sequence (P34981 whole entry, looked up): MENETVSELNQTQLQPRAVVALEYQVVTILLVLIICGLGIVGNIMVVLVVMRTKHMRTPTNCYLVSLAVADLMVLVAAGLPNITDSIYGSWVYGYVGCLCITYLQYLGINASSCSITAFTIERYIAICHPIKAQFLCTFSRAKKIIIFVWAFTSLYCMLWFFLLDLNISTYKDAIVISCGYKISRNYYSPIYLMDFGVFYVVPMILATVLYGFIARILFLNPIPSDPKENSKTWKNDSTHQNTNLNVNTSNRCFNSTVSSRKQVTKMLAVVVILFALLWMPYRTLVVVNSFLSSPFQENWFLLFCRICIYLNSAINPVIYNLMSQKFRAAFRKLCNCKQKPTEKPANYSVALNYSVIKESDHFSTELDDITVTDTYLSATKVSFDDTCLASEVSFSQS
Thyrotropin receptor (Homo sapiens), sequence (P16473 whole entry, looked up): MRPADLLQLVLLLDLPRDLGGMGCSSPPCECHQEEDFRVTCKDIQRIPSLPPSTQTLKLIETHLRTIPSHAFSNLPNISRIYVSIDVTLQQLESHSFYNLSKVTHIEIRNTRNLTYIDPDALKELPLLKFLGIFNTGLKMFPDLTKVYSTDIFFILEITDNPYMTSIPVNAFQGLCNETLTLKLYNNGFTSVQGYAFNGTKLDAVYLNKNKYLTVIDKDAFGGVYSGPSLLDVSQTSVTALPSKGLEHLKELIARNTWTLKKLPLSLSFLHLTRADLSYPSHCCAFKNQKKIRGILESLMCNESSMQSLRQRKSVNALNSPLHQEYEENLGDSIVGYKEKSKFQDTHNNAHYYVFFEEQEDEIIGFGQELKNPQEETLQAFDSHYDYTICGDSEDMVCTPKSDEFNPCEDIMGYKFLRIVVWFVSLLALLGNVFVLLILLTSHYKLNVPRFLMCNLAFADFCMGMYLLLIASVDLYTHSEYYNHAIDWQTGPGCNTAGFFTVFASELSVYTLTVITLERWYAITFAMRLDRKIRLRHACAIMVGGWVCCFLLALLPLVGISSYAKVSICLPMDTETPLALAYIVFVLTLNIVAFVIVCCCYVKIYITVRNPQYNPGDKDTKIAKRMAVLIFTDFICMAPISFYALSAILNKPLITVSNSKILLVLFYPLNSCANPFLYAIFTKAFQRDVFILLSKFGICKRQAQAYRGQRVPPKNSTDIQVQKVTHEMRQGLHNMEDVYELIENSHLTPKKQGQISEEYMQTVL
Estrogen receptor beta (Homo sapiens), sequence (Q92731 whole entry, looked up): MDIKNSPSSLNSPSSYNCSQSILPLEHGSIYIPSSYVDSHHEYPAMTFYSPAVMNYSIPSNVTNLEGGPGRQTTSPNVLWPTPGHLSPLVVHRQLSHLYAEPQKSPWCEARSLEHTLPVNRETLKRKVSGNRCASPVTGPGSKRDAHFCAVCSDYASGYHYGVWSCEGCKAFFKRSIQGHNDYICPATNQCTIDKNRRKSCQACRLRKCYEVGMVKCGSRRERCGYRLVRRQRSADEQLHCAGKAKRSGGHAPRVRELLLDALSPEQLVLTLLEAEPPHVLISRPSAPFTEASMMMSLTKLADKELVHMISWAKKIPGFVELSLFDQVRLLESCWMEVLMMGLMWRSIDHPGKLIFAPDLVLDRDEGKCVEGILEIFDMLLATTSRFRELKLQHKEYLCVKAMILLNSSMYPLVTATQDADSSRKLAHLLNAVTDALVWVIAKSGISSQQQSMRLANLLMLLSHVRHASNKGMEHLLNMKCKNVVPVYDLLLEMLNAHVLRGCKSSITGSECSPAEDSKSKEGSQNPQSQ
Estrogen receptor (Homo sapiens), sequence (P03372 whole entry, looked up): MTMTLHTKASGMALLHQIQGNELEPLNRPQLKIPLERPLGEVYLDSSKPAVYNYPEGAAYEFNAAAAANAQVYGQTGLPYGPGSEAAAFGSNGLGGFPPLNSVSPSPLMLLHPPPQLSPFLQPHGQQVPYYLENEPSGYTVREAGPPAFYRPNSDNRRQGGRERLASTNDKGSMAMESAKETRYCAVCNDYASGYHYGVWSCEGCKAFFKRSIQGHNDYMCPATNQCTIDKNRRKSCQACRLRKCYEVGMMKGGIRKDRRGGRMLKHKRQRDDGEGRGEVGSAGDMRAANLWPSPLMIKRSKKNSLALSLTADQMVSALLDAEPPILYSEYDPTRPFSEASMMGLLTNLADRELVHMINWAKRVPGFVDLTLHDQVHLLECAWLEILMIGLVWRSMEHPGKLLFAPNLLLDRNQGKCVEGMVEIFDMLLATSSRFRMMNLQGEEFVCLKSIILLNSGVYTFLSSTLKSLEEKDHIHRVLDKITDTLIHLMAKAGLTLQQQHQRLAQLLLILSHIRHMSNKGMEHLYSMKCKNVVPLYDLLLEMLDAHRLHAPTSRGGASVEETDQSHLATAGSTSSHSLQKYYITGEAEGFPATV
Androgen receptor (Homo sapiens), sequence (P10275 whole entry, looked up): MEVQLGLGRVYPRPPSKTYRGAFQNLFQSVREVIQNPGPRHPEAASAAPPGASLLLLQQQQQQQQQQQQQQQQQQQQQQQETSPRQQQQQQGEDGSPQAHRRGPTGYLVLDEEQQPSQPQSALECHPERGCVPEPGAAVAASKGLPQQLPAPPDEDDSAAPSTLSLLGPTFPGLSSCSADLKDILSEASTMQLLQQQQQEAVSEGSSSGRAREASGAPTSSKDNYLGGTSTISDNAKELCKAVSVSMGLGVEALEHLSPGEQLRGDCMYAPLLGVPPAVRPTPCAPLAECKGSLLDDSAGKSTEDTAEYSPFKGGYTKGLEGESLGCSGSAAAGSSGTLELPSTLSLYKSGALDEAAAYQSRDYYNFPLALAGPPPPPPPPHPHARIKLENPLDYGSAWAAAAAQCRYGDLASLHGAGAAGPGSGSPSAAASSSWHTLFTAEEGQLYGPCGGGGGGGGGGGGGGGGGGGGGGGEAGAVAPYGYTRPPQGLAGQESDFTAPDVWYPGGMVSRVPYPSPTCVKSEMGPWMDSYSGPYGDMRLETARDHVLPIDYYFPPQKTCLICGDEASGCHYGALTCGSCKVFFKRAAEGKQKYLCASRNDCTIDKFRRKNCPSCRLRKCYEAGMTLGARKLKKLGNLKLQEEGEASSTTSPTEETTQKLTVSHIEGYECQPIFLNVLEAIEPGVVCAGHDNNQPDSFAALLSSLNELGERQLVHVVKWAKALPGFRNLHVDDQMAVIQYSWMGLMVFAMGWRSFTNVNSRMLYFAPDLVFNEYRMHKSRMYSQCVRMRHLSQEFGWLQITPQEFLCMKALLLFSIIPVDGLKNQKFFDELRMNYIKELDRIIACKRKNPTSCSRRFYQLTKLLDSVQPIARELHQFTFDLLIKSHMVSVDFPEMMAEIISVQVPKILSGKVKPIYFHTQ

In the case of `C[C@@H]1C[C@H]2O[C@@]3(O[C@@H]2C(C)(C)O)[C@H](O)[C@@]2(C)[C@@H]4CC[C@H]5C(C)(C)[C@@H](O[C@@H]6OC[C@@H](O)[C@H](O)[C@H]6O)CC[C@@]56C[C@@]46CC[C@]2(C)[C@@H]13`, the Potency entry in experiment [1], in experiment [2], in experiment [3], in experiment [4], in [5] and in experiment [6] was “inactive” throughout. Further, the Potency result in experiment [7], in [8], in experiment [9], in [10], in experiment [11] and in experiment [13] was “inactive” each time. In addition, the Potency result in [15] was “inactive”. The molecule was classed as inactive in [12] and in [14].

On to `CC[N+]1(CC)CCC(=C(c2ccccc2)c2ccccc2)C1C` (stereo not given), for which the Potency entry in experiment [16], in experiment [4], in experiment [6], in experiment [7], in experiment [8] and in [9] was “inactive” throughout. In addition, the Potency result in [17], in experiment [10], in experiment [18], in [11] and in experiment [13] was “inactive” each time. The outcome in [12] was inactive.

Turning to `CN(C)CCN(Cc1ccc(Cl)cc1)c1ccccn1`, the Potency result in experiment [2], in experiment [6], in [8], in experiment [9], in experiment [17] and in [18] was “inactive” throughout. The Potency entry in [11], in [13] and in experiment [15] was “inactive” throughout. In addition, in experiment [16], the Potency was 33.5 µM (active). Moreover, the call in experiment [12] and in experiment [14] was inactive.

Turning to `Nc1ccc(S(=O)(=O)Nc2ccccc2)cc1`, the Potency result in experiment [2], in experiment [16], in experiment [6], in [7], in experiment [8] and in [9] was “inactive” throughout. Also, the Potency result in experiment [17], in experiment [10], in [18], in experiment [11], in experiment [13] and in experiment [15] was “inactive” throughout. Also, the call in [12] was inactive.

`Nc1ccccc1S(=O)(=O)c1ccccc1`: the Potency entry in [2], in [16], in experiment [4], in experiment [6], in experiment [7] and in experiment [8] was “inactive” throughout. For the same molecule, the Potency result in experiment [9], in experiment [10], in [11] and in [13] was “inactive” each time. For the same molecule, the call in experiment [12] and in experiment [14] was inactive.

In the case of `CCNc1cc(O)ccc1C`, the Potency result in experiment [1], in experiment [2], in [16], in [4], in experiment [5] and in [6] was “inactive” throughout. The Potency result in experiment [8], in experiment [9], in experiment [17], in experiment [10], in experiment [18] and in experiment [11] was “inactive” throughout. Moreover, the Potency result in experiment [13] and in experiment [15] was “inactive” each time. For the same molecule, the molecule was classed as inactive in experiment [12] and in experiment [14].
